# PubChem BioAssay AID624483 (NMMLSC, 2012)
# Screen size: about 360,000 compounds; about 11,000 (3.1%) were called active. About 2% were inconclusive and are not listed. This is one part of a sample in which actives are shown more often than they occur. No stated cut-off is given here; in the data, active means fluorescence intensity above about 16000; inconclusive means no clear call, values can overlap the other calls; inactive means below that.
# Experiment: compound fluorescence in toxin protease inhibitor counterscreen, primary screen, artefact control for toxin protease inhibitor project, biochemical, multiplex microsphere, HTS (AID 624483)
# Settings: compound autofluorescence counterscreen, microsphere flow cytometry; active compounds read high
row,SMILES,fluorescence intensity
1,N#C/C(=C/c1cccc([N+](=O)[O-])c1)c1nnc2n1CCCCC2,1990 (inactive)
2,CCc1ccc(-c2nnn(Cc3nn[nH]n3)n2)cc1,20100 (active)
3,Cc1nc(Nc2ccc(S(=O)(=O)N3CCCC3)cc2)c2nnn(Cc3ccccc3)c2n1,2010 (inactive)
4,CCOc1ccc2nc(Cl)c(C3CC(c4ccccc4)=NN3C(=O)c3cccs3)cc2c1 (configuration not stated),2410 (inactive)
5,c1ccc(Cc2c(-c3ccco3)nc3c4ccccc4ccn23)cc1,4810 (inactive)
6,Cc1cccc(N(CC(=O)N2CCOCC2)S(C)(=O)=O)c1,8740 (inactive)
7,CCc1nc2c(OCc3ccccc3)cccn2c1N(C)C(=O)c1ccco1,2960 (inactive)
8,CC(C)CCn1cnc2c1c(=O)n(CC(=O)NC(N)=O)c(=O)n2Cc1ccccc1,3800 (inactive)
9,CC1CCN(c2ccc([N+](=O)[O-])c(SCCO)c2)CC1,6270 (inactive)
10,COc1cc(NC(=O)c2ccccc2)c(OC)cc1NC(=O)Cc1ccccc1,4090 (inactive)
11,Nc1nnc(SCn2nnc3ccccc3c2=O)s1,4300 (inactive)
12,CCCCCCN1CCN(C2CN(Cc3cn(CCCCCC)nn3)S(=O)(=O)C2)CC1 (configuration not stated),5850 (inactive)
13,CCCCCCNC(=O)CSc1nccn1Cc1ccccc1,9260 (inactive)
14,Cc1ccc(S(=O)(=O)N2CCN(C(=O)CN3C(=O)NC(C)(c4ccc(Cl)cc4)C3=O)CC2)c(C)c1 (configuration not stated),3900 (inactive)
15,CC(C)c1cccc(-c2csc(C(O)c3ccccc3)n2)c1 (configuration not stated),3800 (inactive)
16,Nc1ncnc2c1ncn2[C@@H]1O[C@H](CNC(=O)[C@H](N)Cc2cccnc2)[C@@H](O)[C@H]1O,6300 (inactive)
17,O=C(CN1CCOCC1)Nc1ccccc1,4280 (inactive)
18,COc1ccc(C2CC(c3ccccc3)=NN2C(=O)COC(=O)COc2ccccc2)cc1 (configuration not stated),4620 (inactive)
19,O=C(COC(=O)c1ncc(Cl)c(Cl)c1Cl)NNC(=O)c1ccccc1,4100 (inactive)
20,Cc1noc(C)c1COC(=O)Cn1c(C)nc2ccccc21,3460 (inactive)
21,CCCc1nc2c([nH]1)C(c1cccnc1)C(C#N)=C(N)O2 (configuration not stated),7630 (inactive)

row,SMILES,fluorescence intensity
1,CC(=O)c1ccc(N2C(=NC(=O)C(C)C)SC3CS(=O)(=O)CC32)cc1 (configuration not stated),4490 (inactive)
2,CCc1ccccc1NC(=O)CSc1nnc(-c2ccncc2)o1,4930 (inactive)
3,c1ccc2[nH]c(-c3nc4ccccc4[nH]3)nc2c1,16500 (active)
4,CC(=O)Nc1cccc(-c2cc(NC(C)=O)c3ncc(-c4ccccc4)n3c2)c1,3750 (inactive)
5,O=C(c1noc2c1CCCC2)N1CCc2ccccc2C1,3010 (inactive)
6,COC(=O)c1cc(OC)c(OC)cc1NC(=O)C1CCCO1 (configuration not stated),18500 (active)
7,CC(C)Cn1c(CN(Cc2ccccc2)Cc2ccccc2)nc2c1c(=O)n(C)c(=O)n2C,5910 (inactive)
8,CC12CCC(C(=O)N(CCC#N)CCC#N)(CC1=O)C2(C)C (configuration not stated),20400 (active)
9,O=C1OCCOC2CCCc3oc(-c4ccccc4)c1c32 (configuration not stated),5740 (inactive)
10,O=C(NCc1ccc(F)cc1)C(c1ccccc1)N(C(=O)c1csnn1)C1CC1 (configuration not stated),2770 (inactive)
11,O=C(Nc1ccc(OCCO)cc1)c1csc([C@H]2C[C@H](O)[C@@H](CO)O2)n1,4100 (inactive)
12,CCCCC(=O)N(C)c1c(CC)nc2c(OCc3ccc(Cl)cc3Cl)cccn12,3970 (inactive)
13,CC1C/C(=N/NC(=O)c2cccs2)CC(C)(C)C1 (configuration not stated),23000 (active)
14,CCOC(=O)CN(C(=O)CN1CCOCC1)c1ccc(Br)cc1,16500 (active)
15,COC(=O)c1ccc(C)c(NC(=O)Cn2c(C)csc2=O)c1,3770 (inactive)
16,CCOC(=O)C1CCN(C(=O)Cn2cc(C#N)c3ccccc32)CC1,3760 (inactive)
17,C/C(=N/NC(=O)CCc1ccccc1)c1ccco1,2010 (inactive)
18,CCOc1ccc(S(=O)(=O)Nc2nc3cc(OC)ccc3s2)cc1,20400 (active)
19,Cc1nc(C(F)(F)F)ccc1C(=O)N1CCC1(C)C(=O)NS(=O)(=O)c1ccccc1 (configuration not stated),2950 (inactive)
20,Brc1ccc(-c2noc(-c3ccccc3)n2)o1,4610 (inactive)
21,CCc1nnc(NS(=O)(=O)c2ccc(NC(=S)NC(=O)c3cccs3)cc2)s1,3630 (inactive)

row,SMILES,fluorescence intensity
1,CCOC(=O)N1CCN(C(=S)Nc2ccc(C)cc2C)CC1,2140 (inactive)
2,CC(=O)Nc1ccc(S(=O)(=O)NC2(C(F)(F)F)C(=O)Nc3c2c(=O)[nH]c(=O)n3Cc2ccccc2)cc1 (configuration not stated),2630 (inactive)
3,CCn1c(O)c2ccc(C(=O)N=NC(=O)c3cccnc3)cc2c1O,22400 (active)
4,Cc1ccc(Cc2c(-c3ccco3)nc3ccc(Cl)cn23)cc1,5920 (inactive)
5,COc1cc(NC(=O)C2=CC(c3ccco3)=NS(=O)(=O)N2C)cc(OC)c1OC,4170 (inactive)
6,CCS(=O)(=O)Nc1cc(C(=O)OC)ccc1C(=O)OC,20300 (active)
7,CC(C)CNS(=O)(=O)c1ccc(CCC(=O)NCc2ccc(Cl)cc2)cc1,3570 (inactive)
8,CC(C)(C)NS(=O)(=O)c1ccc(NC(=O)NC2CCCCC2)cc1,17000 (active)
9,CCCC1NC(=S)NC(C)=C1C(C)=O (configuration not stated),4600 (inactive)
10,CCC(C)(C)C1CCC(=NNC(=O)c2ccc(Br)o2)CC1 (configuration not stated),2520 (inactive)
11,CCc1nc2c(OCCOc3ccccc3)cccn2c1N(C)C(=O)c1ccccc1F,3430 (inactive)
12,CC(NC(=O)Nc1ccc2c(c1)OCO2)c1ccncc1 (configuration not stated),2060 (inactive)
13,O=C(NCc1cccnc1)C12CC3CC(CC(C3)C1)C2,3100 (inactive)
14,COc1ccc(CN(C(=O)c2cccs2)c2nccs2)cc1OC,3950 (inactive)
15,COCc1cc(C)nc(SCC(=O)Nc2cccc(C)c2)c1C#N,4220 (inactive)
16,C=CCn1c(SCc2ccc(Cl)c(Cl)c2)nnc1C(CO)NC(=O)c1ccc(OC)cc1 (configuration not stated),2760 (inactive)
17,O=C(Cn1cc(/C=N/NC(=O)c2cccc(C(F)(F)F)c2)c2ccccc21)Nc1ccc(F)cc1,23300 (active)
18,CCOC(=O)C1(CCOC)CCN(Cc2ccc(C(=O)OC)cc2)CC1,4510 (inactive)
19,Cc1ccc([C@H]2N[C@]3(CCCN(CC4CCCCC4)C3=O)[C@H]3C(=O)N(Cc4ccccc4)C(=O)[C@@H]23)cc1,3930 (inactive)
20,O=C(COc1ccccc1Cl)N1N=C(c2cccs2)CC1c1ccco1 (configuration not stated),3750 (inactive)
